Shown are actives, neighbours in structure and some others; about 10% of the full set was active somewhere.
HPGD inh – qHTS Assay for Inhibitors of HPGD (15-Hydroxyprostaglandin Dehydrogenase); actives 4.3% (n = 150,000); 15-hydroxyprostaglandin dehydrogenase [NAD(+)] (Homo sapiens), P15428; purified HPGD, NADH fluorescence kinetic, PGE2 substrate; Potency, µM, for the others: at the top dose activity change, negative = inhibition, actives largely listed as inhibitors; active = well fitted inhibition curve with a large enough effect, not every such curve was filed as active; inconclusive = small, poorly fitted or top-dose-only effect, or another doubt; inactive = no such curve, though single readings can be large or run the other way; also: potency is read from the fitted curve at half-maximal effect
Target sequence (P15428 whole entry, looked up): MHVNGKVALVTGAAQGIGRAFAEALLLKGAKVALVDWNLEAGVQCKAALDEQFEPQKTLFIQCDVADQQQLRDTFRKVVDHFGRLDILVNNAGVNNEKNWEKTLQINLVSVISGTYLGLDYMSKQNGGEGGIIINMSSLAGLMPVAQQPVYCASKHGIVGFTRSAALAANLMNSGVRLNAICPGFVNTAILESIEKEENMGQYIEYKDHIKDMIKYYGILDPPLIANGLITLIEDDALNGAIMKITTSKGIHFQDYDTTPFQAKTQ
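NADH formation kinetics: reaction with 30 uM PGE2 and 1 mM NAD+ (final), 20 nM enzyme, Tris-HCl pH 8 with Tween 20, after 15 min compound preincubation at room temperature. Fluorescence change, last versus first of five reads.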
PNC inhibitor – High Content Assay for Compounds that inhibit the Assembly of the Perinucleolar Compartment. PC3M PTB-GFP, PNC prevalence imaging, 16 h; hits give low values. activity change (PNC), negative = inhibition, % at 10 µM. actives 3.1% (n = 140,000). AID 2417, 2010;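 active = readout at or below -70, meaning at least 70% loss of cells showing the perinucleolar compartment, a nuclear body marking cancer cells; inconclusive = readout between -30 and a set limit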;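 also: plate controls were DMSO wells for no effect and camptothecin positive control wells for full effect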
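PC3M cells stably expressing PTB-GFP, 750–1000 cells/well, treated 16 h at 37 °C with compound (23 nl of library stock), in duplicate. After paraformaldehyde fixation and Hoechst stain, imaged at 20x; PNC prevalence scored by image analysis.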
aGal spleen mod – qHTS Assay for Inhibitors and Activators of Human alpha-Galactosidase From Spleen Homogenate; Alpha-galactosidase A (Homo sapiens), P06280; human spleen homogenate, 4MU-alpha-Gal fluorescence, 40 min; Potency, µM (doses to about 80 µM), inactives show top-dose activity change, negative = inhibition, actives largely listed as inhibitors; actives 0.008% (n = 240,000);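 also: potency is read from the fitted curve at half-maximal effect; 0% = enzyme with vehicle and -100% = no enzyme basal signal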
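Human spleen homogenate (1 ug) as enzyme source, 4-methylumbelliferyl-alpha-D-galactopyranoside 1 mM final, citrate/phosphate pH 5.0 with 0.01% Tween-20. Compounds 40 min at 37C, NaOH/glycine stop; fluorescence Ex 365/Em 440, Hill-fit AC50.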
GLA inh pH 4.5 – qHTS Assay for Inhibitors of Human alpha-Galactosidase at pH 4.5; purified enzyme, 4-MU-alpha-Gal fluorescence, pH 4.5; activity change, negative = inhibition, % at 105 µM; 230,000 tested, under 10 active;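 also: 0% = full activity with enzyme and -100% = basal without enzyme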
Target sequence (P06280 whole entry, looked up): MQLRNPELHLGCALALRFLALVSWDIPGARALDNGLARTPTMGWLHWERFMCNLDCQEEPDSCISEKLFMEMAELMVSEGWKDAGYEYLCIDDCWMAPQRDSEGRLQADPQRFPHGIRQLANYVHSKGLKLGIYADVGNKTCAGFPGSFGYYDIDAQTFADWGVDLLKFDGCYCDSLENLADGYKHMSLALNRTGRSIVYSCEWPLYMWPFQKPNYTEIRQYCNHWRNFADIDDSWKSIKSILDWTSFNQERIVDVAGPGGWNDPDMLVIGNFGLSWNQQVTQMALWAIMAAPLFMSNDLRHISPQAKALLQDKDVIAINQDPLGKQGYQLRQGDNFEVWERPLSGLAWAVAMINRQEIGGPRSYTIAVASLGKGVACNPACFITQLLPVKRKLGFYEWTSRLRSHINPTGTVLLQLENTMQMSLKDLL
ALOX12 inhib – qHTS Assay for Inhibitors of 12-hLO (12-human lipoxygenase); purified 12-hLO, xylenol orange hydroperoxide absorbance; Potency, µM (series often up to 57.1 µM), without a hit: top-dose activity change, negative = inhibition, most hits filed as inhibitors; actives 0.12% (n = 150,000); AID 1452, 2008; also: potency is read from the fitted curve at half-maximal effect; nearly all actives have a fitted effect of over 55% in size
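Hydroperoxide formation by human 12-lipoxygenase from 40 uM arachidonic acid was followed colorimetrically via ferric-xylenol orange complex, using the 573/405 nm absorbance ratio. Enzyme concentration was 150 nM, with 30 min reaction at room temperature.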
ALDH1A1 inh – qHTS Assay for Inhibitors of Aldehyde Dehydrogenase 1 (ALDH1A1). Aldehyde dehydrogenase 1A1 (Homo sapiens), P00352. Purified ALDH1A1, NADH fluorescence, propionaldehyde substrate. Potency, µM (top dose mostly 75.3 µM), without a hit: at the top dose activity, negative = inhibition, most hits filed as inhibitors. actives 7.3% (n = 220,000). AID 1030, 2008; active = well fitted inhibition curve with a large enough effect, not every such curve was filed as active; inconclusive = small, poorly fitted or top-dose-only effect, or another doubt; inactive = no such curve, though single readings can be large or run the other way;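 also: potency is read from the fitted curve at half-maximal effect; plate controls were no enzyme wells and a reference inhibitor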
Numbers without * were called inactive; ? = inconclusive; . = no result shown; [ ] = remark or other dose. Unless noted, calls follow the shape of the dose curve; as a rule, active = well fitted curve in the direction sought with a large enough effect; inconclusive = small, poorly fitted or top-dose-only effect, or another doubt; inactive = no such curve, though single readings can be large; an effect the other way counts as inactive or inconclusive. Unless noted, % is scaled to controls: 0 for no effect and ±100 for the full control effect.

SMILES	HPGD inh	PNC inhibitor	aGal spleen mod	GLA inh pH 4.5	ALOX12 inhib	ALDH1A1 inh
C[C@H]1Cc2c(COc3ccccc3)nc3c(c2CO1)CN(C(=O)c1cccnc1)CC3	-3.1%	.	-0.4%[17.5 µM]	4.1	0.4%[11.4 µM]	-6.0%[13.5 µM]
COc1ccc(C(C)=O)cc1CSc1nnc(Nc2ccc(C)cc2)s1	?	-113.0*	-6.5%	-4.2	-4.3%	?
CC(C)(C)NC(=O)CSc1nc2ccccc2n1-c1ccccc1	-20.2%	-19.9	3.5%	-6.6	1.1%	-11.7%
COCCNC(=S)N1CCN(c2ccc(Cl)cc2)CC1	.	.	10.9%	-11.2	.	15.5%
CCCCn1c(-c2csc3c2CCCC3)n[nH]c1=S	15.8µM*	-4.4	0.4%	2.6	?	?
COc1ccccc1CN(CC(=O)NCC1CCCO1)C(=O)CNS(=O)(=O)c1ccc(C)cc1 (stereo not drawn)	0.9%	20.7	1.4%	4.2	-3.5%	12.6µM*
CC1CCc2c(sc3nc(SCC(=O)NCc4ccco4)nc(N)c23)C1 (stereo not drawn)	14.1µM*	-9.5	9.1%	4.7	-13.1%	5.2%
Cc1ccc(S(=O)(=O)C2(C(=O)N3CCN(C4CCCCC4)CC3)CC2)cc1	-4.4%	27.3	4.8%	1.3	27.9%	-1.7%
CCOc1ccc(Br)cc1S(=O)(=O)Nc1cccc(S(=O)(=O)N(C)C)c1	-6.7%	-26.2	-11.5%	-10.4	0.4%	20µM*
Cc1ccc(-n2nc3c(n2)/C(=N/O)CC/C3=N\O)cc1	-18.8%	-100.0*	-7.0%	-2.6	-7.8%	3.9%
CC1(C)OC(=O)C(=Cc2ccc(-c3ccc(Cl)c(C(=O)O)c3)o2)C(=O)O1	.	.	-1.5%	-9.0	.	?
C/C(=N/O)[C@@H]1C[C@H](CC(=O)O)C1(C)C	-9.2%	.	.	.	-5.9%[11.4 µM]	0.6%[13.5 µM]
CC(=O)Nc1ccc(Nc2c([N+](=O)[O-])c(=O)n(-c3ccccc3)c3ccccc23)cc1	.	.	-4.4%	-4.5	.	10µM*
CCN(CC)C(=O)C1CCCN(c2ccccc2[N+](=O)[O-])C1 (stereo not drawn)	.	.	10.2%	-0.1	.	12.6µM*
CCCc1ccc(-c2cc(C(=O)NN3CCOCC3)c3ccccc3n2)cc1	-29.4%	31.2	-22.0%	6.0	7.7%	-6.3%
CC(=O)Oc1ccc2c(c1OC(C)=O)OCC1(O)Cc3c(cc(OC(C)=O)c(OC(C)=O)c3OC(C)=O)C21 (stereo not drawn)	-8.0%	.	-2.2%	-7.7	-9.8%	-3.6%
CCOC(=O)C1=C(C)NC(=O)CC1c1ccccc1 (stereo not drawn)	-6.0%	36.9	-10.9%	-2.7	2.2%	-8.7%
COc1ccc(C(=O)NCC(=O)N=Nc2c(O)n(C)c3ccccc23)cc1OC	.	.	5.7%	-0.3	.	.
CC1CCCC2(C1)NC(=S)c1c(sc3c1CCCC3)N2 (stereo not drawn)	4.47µM*	?	-18.8%	-4.3	-27.2%	3.55µM*
O=C(O)C[C@H](Cc1ccccc1Cl)C(=O)O	-3.2%	.	.	.	-0.9%[11.4 µM]	5.0%[13.5 µM]
O=C(O)CC1(CC(=O)Nc2ccc3c(c2)C(=O)OC3)CCCCC1	.	.	9.6%	-5.7	.	.
COc1ccc(C2c3cc(OC)c(OC)cc3Cc3c4cc(OC)c(OC)cc4cc[n+]32)cc1OC (stereo not drawn)	-9.8%	.	-3.7%	-4.4	.	-2.4%
CCOC(=O)c1c(C)[nH]c(C)c1C(=O)CSc1nnc(-c2ccco2)n1Cc1ccccc1	-7.3%	34.1	1.5%	-13.8	-2.9%	15.8µM*
N#C/C(=N\Nc1ccc(S(=O)(=O)N2CCOCC2)cc1)C(N)=S	.	.	3.2%	-16.2	.	3.16µM*
Cc1c(C(=O)N2CCCCC2)sc(NC(=O)C2CC2)c1C#N	14.1µM*	25.4	-8.6%	4.1	-2.6%	-6.3%
SMILES	HPGD inh	PNC inhibitor	aGal spleen mod	GLA inh pH 4.5	ALOX12 inhib	ALDH1A1 inh
O=C(NCCSc1c[nH]c2ccccc12)c1ccc(Br)o1	7.08µM*	-119.3*	1.1%	0.2	-3.3%	-10.7%
NC(C(=O)O)C(CC(=O)O)c1ccc(Cl)cc1 (stereo not drawn)	.	.	4.8%	.	.	-0.4%
CC1CC(C)CN(CCOCCSc2ccccc2)C1 (stereo not drawn)	0.6%	?	-4.0%	-11.0	-8.8%	14.1µM*
O=C1CCCC2[C@@H]3CCC[N@+]4([O-])CCC[C@H](CN12)C34 (stereo partly drawn)	-4.0%	.	4.5%	3.3	.	-3.0%
CCCN1CCC(NC(=S)Nc2ccc([N+](=O)[O-])cc2)CC1	.	.	-2.0%	-4.3	.	2.9%
O=c1[nH]cnc2c1nc(Cl)n2C1OC(CO)C(O)C1O (stereo not drawn)	-4.1%	.	6.6%	5.4	3.2%	-0.6%
CCC1(CC)C(=O)C2=C3C1[C@H](C(=O)OC)C=C(C(=O)OC)C[C@H]3[C@H]1C(=O)N(CC(=O)OC)C(=O)[C@H]1[C@H]2C (stereo partly drawn)	.	.	2.8%	.	.	.
C=CCn1cc(-c2cccc(Cl)c2)cc(C#N)c1=O	?	-27.1	14.6%	15.1	-0.5%	?
COc1ccc(-n2c(C)cc(/C=C3\SC(=S)N(Cc4ccco4)C3=O)c2C)cc1	-8.5%	-25.9	-0.1%	1.9	1.2%	0.631µM*
CCOc1ccccc1-c1nn2c(Cc3ccccc3)nnc2s1	?	12.0	-5.8%	-6.8	-9.6%	?
COc1c(Cl)ccc(Cl)c1C(=O)OCC(=O)O	-11.1%	23.6	-1.9%	-12.3	-5.0%	22.4µM*
Cc1ccccc1C(=O)c1c[nH]c(C(=O)NCC2CCCO2)c1 (stereo not drawn)	6.31µM*	25.2	4.6%	13.6	-3.3%	?
O=C(NC1CCCCC1)C(c1ccc2ncccc2c1)N(Cc1ccc2c(c1)OCO2)C(=O)c1cccs1 (stereo not drawn)	-14.1%	2.6	-1.5%	-0.8	2.2%	5.01µM*
CCN(CC)C(=O)C1CCCN(c2ccc([N+](=O)[O-])cc2[N+](=O)[O-])C1 (stereo not drawn)	.	.	-6.8%	-3.8	.	-5.6%
COc1ccccc1NC(=S)NC(=O)/C=C/c1ccco1	28.2µM*	4.3	-8.7%	0.4	?	25.1µM*
O=S(=O)(CCc1ccccc1)/N=C/c1cccs1	-17.3%	-103.0*	-12.7%	12.1	-0.2%	?
CC#CC(=O)Nc1cc2c(Nc3ccc(F)c(Cl)c3)ncnc2cn1	.	.	9.9%	.	.	.
Cc1ccc(NC(=O)CCCCCN2C(=O)c3ccccc3C2=O)nc1	-10.0%	?	-0.4%	0.5	-2.6%	-9.2%

Source: PubChem
